An excerpt weighted towards active compounds, which were near 0.9% of everything screened.
Rhodamine autofl: rhodamine region autofluorescence; Rhodamine-region fluorescence, 547/598 nm, Tris buffer; hits give high values; max dye-equivalent concentration, M; hit rate 0.05% among 59,000; AID 594; in the data active = max dye-equivalent concentration above about 11 nM; inconclusive = between about 1.1 nM and that limit
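Compound fluorescence in 100 mM Tris, pH 8.0, read after 15 min at room temperature with 547 nm excitation and 598 nm emission. Output is dye-equivalent concentration from an on-plate rhodamine standard series.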
Fluorescein autfl: fluorescein region autofluorescence | Compound autofluorescence, 480/540 nm, fluorescein-equivalent; hits give high values | max fluorescein-equivalent concentration, M | hit rate 0.91% among 59,000 | AID 593; in the data active = max fluorescein-equivalent concentration above about 10 nM; inconclusive = between about 1.1 nM and that limit
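Each compound is tested across a concentration series in 100 mM Tris buffer at pH 8.0. After 15 min at room temperature, plates are imaged with 480 nm excitation and 540 nm emission filters, and intensities are converted to fluorescein-equivalent values.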
Texas Red fluor: compounds fluorescent in Texas Red spectral region | Compound fluorescence, Texas Red channel, 547/618 nm; hits give high values | max dye-equivalent concentration, M | hit rate 0.06% among 59,000; in the data active = max dye-equivalent concentration above about 10 nM; inconclusive = between about 1.1 nM and that limit
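qHTS profiling of intrinsic compound fluorescence; 100 mM Tris pH 8.0; 15 min RT; ex 547 / em 618 nm; response expressed as Texas Red dye-equivalent concentration from six-point plate standard.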
A647 fluor: compound autofluorescence in A647 spectral region; Compound fluorescence, A647 channel (570/671 nm), Tris buffer; max dye-equivalent concentration, M; 59,000 tested, under 10 active; AID 592
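Each compound's intrinsic fluorescence at 570 nm excitation and 671 nm emission is measured across its concentration series in 100 mM Tris, pH 8.0, after 15 min at room temperature, and reported relative to an A647 curve.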
A488 autofl: compound fluoresces in the A488 spectral region | AID 591 | hit rate 0.1% among 59,000 | compound autofluorescence, A488 spectral region, dye equivalency; Compound Type: qHTS ECL - MLSMR | max dye equivalency, M
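Compound autofluorescence was read in 100 mM Tris pH 8.0 after 15 min at room temperature, ex 480 nm/em 540 nm. Intensities were converted to A488 dye-equivalent concentration using an on-plate six-point A488 standard curve.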
Resorufin autofl: resorufin region autofluorescence. Compound fluorescence, resorufin region 547/598 nm, buffer; hits give high values. max dye-equivalent concentration, M. hit rate 0.04% among 59,000
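Intrinsic fluorescence profiled in the resorufin window (ex 547 nm, em 598 nm) after 15 min at room temperature in pH 8.0 Tris buffer (100 mM); responses normalized against a six-point resorufin standard series as dye-equivalent concentration.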
Of the large screens only hits and unclear results are named; the others gave an inactive call. Unless noted, the rule behind the calls is not given here.

O=S(=O)(Nc1nc2ccccc2[nH]1)c1ccc(Cl)cc1	none
N#CC(C(=O)NCCc1ccccc1)c1nc2ccccc2nc1N1CCCCC1 (stereo unspecified)	Fluorescein autfl 1.2e-07M, A488 autofl inconclusive
Cc1cc(=O)[nH]c(SCCOc2ccc(OC(C)C)cc2)n1	Rhodamine autofl inconclusive, Fluorescein autfl 2.2e-08M, Texas Red fluor inconclusive, Resorufin autofl inconclusive
COc1ccc(-n2c(=O)c(-c3cccs3)nc3cncnc32)cc1	none
COc1ccc2c(c1)Cc1cc(N=[N+]([O-])c3ccc4c(c3)Cc3cc(OC)ccc3-4)ccc1-2	none
C=CCNC(=O)C(C#N)c1nc2ccccc2nc1N1CCCCCC1 (stereo unspecified)	Fluorescein autfl 1.3e-08M
NS(=O)(=O)c1cc2c(cc1Cl)N[C@@H](CC1CCCC1)NS2(=O)=O	none
CC(=O)[C@@]1(O)CC[C@@H]2[C@@H]3CCC4=CC(=O)CC[C@@]4(C)[C@H]3CC[C@]21C	Texas Red fluor inconclusive
C=CCOC(=O)C(C#N)c1nc2ccccc2nc1N1CCN(Cc2ccc3c(c2)OCO3)CC1 (stereo unspecified)	Fluorescein autfl 1.2e-08M
Cn1c(CN2CCC(C(N)=O)CC2)c(C#N)c2ccccc21	Fluorescein autfl inconclusive, Texas Red fluor inconclusive
CCOC(=O)c1n[nH]c2ccccc12	Fluorescein autfl inconclusive
c1ccc(Cn2nnc3c(NCCN4CCOCC4)ncnc32)cc1	none
c1cncc(-c2cncnc2NC2CCNCC2)c1	Fluorescein autfl 1.4e-08M
Nc1ccc(C(=O)O)c(O)c1	Fluorescein autfl inconclusive
O=c1c(-c2ccc(Cl)cc2)nc2cnc(N3CCOCC3)nc2n1C1CC1	Fluorescein autfl 1e-08M
COc1ccc(CNC(=O)C(C#N)c2nc3ccccc3nc2N2CCCC2)cc1 (stereo unspecified)	Fluorescein autfl 3.5e-07M, A488 autofl 2.1e-08M
CCN(CC)CCCn1c(=S)[nH]c2ccccc2c1=O	none
CCNc1ncc2nc(-c3ccccc3)c(=O)n(Cc3cccc(OC)c3)c2n1	none
COc1cccc(Cn2c(N)c(C#N)c3nc4ccccc4nc32)c1OC	Fluorescein autfl 1.3e-08M
Cc1cc(=O)[nH]c(SCCOc2ccc3c(c2)CCC3)n1	none
CCNc1ncc2nc(-c3cccs3)c(=O)n(CCc3ccccc3)c2n1	none
CCCN1CCCc2cc(CN)ccc21	Fluorescein autfl 3.3e-08M, A488 autofl inconclusive
CC(=O)Nc1nc2n(n1)C(c1ccc(F)cc1)C=C(c1ccccc1)N2 (stereo unspecified)	Fluorescein autfl 1.4e-08M
Cc1ccc(/C=C/C2=Cc3c(sc(NC(=O)CSc4n[nH]c(N)n4)c3C#N)C(C)(C)C2)o1	Rhodamine autofl 2.8e-08M, Fluorescein autfl 1.2e-07M, Texas Red fluor 5.9e-08M, A488 autofl inconclusive, Resorufin autofl 2.4e-08M
c1ccc(CCNc2ncnc3c2nnn3Cc2ccccc2)cc1	Fluorescein autfl 1.2e-08M
CC1=C(\C=C/C(C)=C/C=C\C(C)=C\CO)C(C)(C)CCC1	none
Cc1c(CN2CCCCC2)c(O)n(CCCO)c(=O)c1C#N	Fluorescein autfl 1.6e-08M, Texas Red fluor inconclusive
Cc1cc(N2CCOCC2)n2nc(-c3cccc(F)c3)cc2n1	Fluorescein autfl 1.1e-08M
CC[C@@]1(O)C(=O)OCc2c1cc1n(c2=O)Cc2cc3c(CN(C)C)c(O)ccc3nc2-1	Fluorescein autfl 4.3e-07M, Texas Red fluor inconclusive, A488 autofl 2.1e-08M
COc1ccc2nc(N3CCCCC3)c(C#N)cc2c1	Fluorescein autfl 1.5e-08M, Texas Red fluor inconclusive
C[C@@H]1C(=O)O[C@H]2[C@@H](O)[C@@]34[C@H]5C[C@H](C(C)(C)C)[C@@]36[C@H](OC(=O)[C@@H]6O)O[C@@]4(C(=O)O5)[C@@]12O	none
CC1CCN(c2nc3ccccc3nc2C(C#N)C(=O)NC2CCCCC2)CC1 (stereo unspecified)	Fluorescein autfl 1.4e-08M
